Screening results (PubChem)
Shiga inhibitor = Shiga toxin inhibition | inhibition, % at 38.7 µM | Vero cells, Shiga toxin protein synthesis inhibition reporter | AID 2315 | 290,000 compounds, 9.2% hits; in the data active means inhibition mostly above about 28%, no sharp cut-off; inactive means mostly below about 43%; further: 0% is about no effect
CHX counter = affects cycloheximide protein synthesis inhibition readout, counter-screen | cell reporter, cycloheximide protein synthesis inhibition counterscreen | max response, % | 300,000 compounds, 12% hits; in the data active means max response mostly above about 13%, no sharp cut-off; inactive means mostly below about 14%; further: read at 38.3 µM for the half of the compounds with a filed dose; 0% is about no effect
TbPYK inhibitor = T. brucei pyruvate kinase inhibition | Q57TT1 | TbPYK enzyme, Kinase-Glo Plus ATP luminescence, 45 min | Potency, µM (titrated, usually from 76.8 µM), inactives show at the highest dose activity, negative = inhibition, hits mostly inhibitors | 410,000 compounds, 0.12% hits | AID 624173; further: potency means the concentration at half of the fitted maximal effect; on the % scale 0 is the no-effect control and ±100 the full control effect; nearly all actives have a fitted effect of over 50% in size
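Activity of T. brucei pyruvate kinase was followed by Kinase-Glo Plus luminescence after the enzyme reacted 45 min at room temperature with 130 uM ADP (final) and substrate. Test compounds were added before ADP at multiple concentrations.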
LmPK inhibitor = LmPK (Leishmania mexicana) enzyme inhibition; Potency, µM (series often up to 57.5 µM), for the others: top-dose activity change, negative = inhibition, usual class: inhibitors; AID 1721; 290,000 compounds, 0.37% hits; purified LmPK, Kinase-Glo ATP luminescence, 1 h; further: potency means the concentration at half of the fitted maximal effect; on the % scale 0 is the no-effect control and ±100 the full control effect
Target sequence (Q27686 whole entry, looked up): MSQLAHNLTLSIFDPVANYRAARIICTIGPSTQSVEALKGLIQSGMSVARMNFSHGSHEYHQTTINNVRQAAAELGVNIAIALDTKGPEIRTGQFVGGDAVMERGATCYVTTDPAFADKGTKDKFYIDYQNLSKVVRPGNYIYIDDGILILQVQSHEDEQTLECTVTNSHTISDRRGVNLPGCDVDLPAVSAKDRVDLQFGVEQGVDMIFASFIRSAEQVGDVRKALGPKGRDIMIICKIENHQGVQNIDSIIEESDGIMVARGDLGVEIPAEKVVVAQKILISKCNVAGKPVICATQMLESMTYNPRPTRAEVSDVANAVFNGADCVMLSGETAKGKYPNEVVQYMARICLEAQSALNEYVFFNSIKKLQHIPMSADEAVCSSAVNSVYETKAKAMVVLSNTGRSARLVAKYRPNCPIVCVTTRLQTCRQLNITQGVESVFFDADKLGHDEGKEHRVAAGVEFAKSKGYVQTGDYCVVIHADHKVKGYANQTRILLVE
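Screened at intermediate enzyme activity to detect both inhibitors and activators: LmPK at 0.1 nM, with a 0.5 nM enzyme column as activation reference. PEP 0.5 mM, ADP 0.1 mM; ATP detected by luminescence after 1 h.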
Sm TGR inh = inhibitors of Schistosoma mansoni thioredoxin glutathione reductase; Q962Y6; purified TGR, DTNB reduction, TNB absorbance 405 nm; 360,000 compounds, 3% hits; Potency, µM (series often up to 114 µM), inactives show top-dose activity change, negative = inhibition, actives largely listed as inhibitors; further: potency means the concentration at half of the fitted maximal effect; on the % scale 0 is the no-effect control and ±100 the full control effect; nearly all actives have a fitted effect of over 60% in size
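Kinetic colorimetric format: TGR-catalysed, NADPH-driven DTNB reduction monitored via TNB absorbance. Enzyme dispensed at 20 nM; compound exposure 15 min at room temperature before reaction start.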
FBPA Giardia inh = blocks Giardia fructose-bisphosphate aldolase activity; A8B2U2; purified Giardia FBPA; Potency, µM (highest dose often 59.6 µM), without a hit: at the top dose activity, negative = inhibition, most hits filed as inhibitors; 290,000 compounds, 0.71% hits; further: potency means the concentration at half of the fitted maximal effect; on the % scale 0 is the no-effect control and ±100 the full control effect; nearly all actives have a fitted effect of over 55% in size
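40 nM FBPA preincubated 10 min at RT with compound (up to 57.5 uM final), then substrate plus GAPDH/TPI/NAD/arsenate coupling and diaphorase/resazurin added. Fluorescence read after 20 min at RT, 525/598 nm.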
* hit, by the source's call; ? = inconclusive; · = no result given; [ ] = remark or other dose. The sample as a whole holds a higher share of hits than the screen did. Unless noted, the call rests on the fitted dose curve; in most records, active means well fitted curve in the direction sought with a large enough effect; inconclusive means small, poorly fitted or top-dose-only effect, or another doubt; inactive means no such curve, though single readings can be large; an effect the other way counts as inactive or inconclusive.

SMILES	Shiga inhibitor	CHX counter	TbPYK inhibitor	LmPK inhibitor	Sm TGR inh	FBPA Giardia inh
NCC(O)c1cc(O)c(O)cc1F (stereo not drawn)	·	·	-5.0%	·	44.7µM*	5.61µM*
O=C(NNc1cccc(Cl)n1)Nc1ccccc1F	27.7	11.8	-2.8%	-1.9%	-1.9%	1.6%
Cc1sc(NC(=O)C2c3ccccc3Oc3ccccc32)c(C(=O)OC(C)C)c1C	·	·	-4.1%	·	-9.5%	·
CC1(C)CC(=O)C(C=Nc2cc(C(=O)c3ccccc3)ccc2N)=C(O)C1	100.6*	23.7*	-6.6%	5.9%	9.2%	-25.8%
Cc1ccc(CS(=O)Cc2ccc(C(=O)N3CCN(c4ccccn4)CC3)o2)cc1 (stereo not drawn)	7.5	-1.5	1.4%	1.5%	-19.8%	·
Cc1ccc(C2c3c(oc4ccc(Cl)cc4c3=O)C(=O)N2CCCN2CCOCC2)o1 (stereo not drawn)	17.4	9.5*	·	2.1%	?	-13.8%
O=C(Nc1ccc(Cl)cn1)c1ccc(Oc2ccccc2)cc1	32.2*	34.4*	-4.0%	-7.3%	-14.0%	1.0%
COc1ccccc1N1CCN(C(=O)/C=C/c2ccc3c(c2)OCO3)CC1	-21.4	-1.6	2.2%	-3.4%	?	-1.6%
O=C(Nc1nc2ccccc2[nH]1)c1cc(F)cc(F)c1	67.4*	67.5*	0.0%	-3.8%	5.8%	9.7%
N#Cc1ccc(-c2cccnc2)nc1SCC(N)=O	5.7	-0.9	6.5%	-2.5%	5.5%	5.9%
O=C(NCCc1ccc(Cl)cc1)C(=O)NCC(c1ccco1)S(=O)(=O)c1ccc(Cl)cc1 (stereo not drawn)	·	·	-1.9%	·	3.98µM*	·
COc1ccc(C(=O)c2ccsc2N)cc1	51.1*	28.2*	-7.0%	-0.9%	12.6µM*	1.1%
CCN(CC(=O)Nc1c(F)cccc1F)C(=O)c1ccc(=O)n(C)n1	·	·	1.3%	·	·	·
CCCCn1cc2c(c1-c1ccc(Br)cc1)c(=O)n(C)c(=O)n2C	·	·	2.2%	·	12.8%	·
O=C(CCc1ccccc1)Nc1ccc2c(c1)OCO2	89.2*	52.6*	1.8%	0.5%	7.4%	-5.4%
COc1ccc(C(=O)Nc2nnc(S(=O)(=O)N(CC(C)C)c3ccc(C)cc3)s2)cc1OC	·	·	5.8%	·	?	·
C=CCN1C(=O)/C(=C/c2ccsc2)SC1=S	15.3	6.2	0.3%	4.2%	-4.0%	0.9%
CCc1ccc(Nc2nnc(SCC(=O)Nc3sccc3C(N)=O)s2)cc1	62.3*	31.7*	-12.9%	2.8%	0.7%	0.8%
O=S(=O)(c1ccccc1)c1nc(-c2ccco2)oc1NCc1ccco1	-1.7	2.1	-6.4%	5.2%	35.5µM*	-4.6%
CCOC(=O)c1cnc(SCc2nc(N)nc(Nc3ccc(F)cc3)n2)nc1N	43.1	9.5*	-6.8%	6.2%	-5.8%	-6.2%
COc1ccc(C(=O)OCCCc2cc3ccccc3c(=O)o2)cc1	·	·	1.7%	·	50.1µM*	·
CC(C)CC(NC(=O)C1CCC(C)CC1)C(=O)Nc1ccc2c(c1)OCCO2 (stereo not drawn)	121.7*	44.4*	-3.3%	9.5%	5.5%	-14.4%
CC(C)(C)CC(=O)O/N=C(\N)c1ccccn1	30.2	40.1*	-18.3%	-4.8%	-1.8%	15.7%
O=c1[nH]c2ccccc2nc1NCc1ccccc1	13.2	10.4	3.2%	-9.0%	1.5%	-3.7%
CC(=O)Nc1ccc(C(=O)NCC(c2ccco2)N(C)C)cc1 (stereo not drawn)	·	·	-0.2%	·	·	·
SMILES	Shiga inhibitor	CHX counter	TbPYK inhibitor	LmPK inhibitor	Sm TGR inh	FBPA Giardia inh
Cc1ccc(C(=O)NCC(=O)NCCCc2ccccc2)s1	27.9	23.6	-11.5%	1.5%	22.6%	3.6%
CCCCNC(=O)CCCn1c(=O)c2ccccc2n(Cc2ccc(Cl)cc2)c1=O	·	·	16.6%	·	4.8%	·
O=C(NCCCCNC(=O)c1ccc(Br)s1)c1ccc(Br)s1	-13.8	-2.8	5.6%	-0.4%	2.8%	-1.4%
O=C(NCCc1ccccc1)Nc1ccc2c(c1)OCO2	155.7*	61.2*	-1.4%	-10.3%	6.1%	-0.1%
C=CCN1C(=O)/C(=C/c2ccc(-c3ccc(F)cc3)o2)SC1=S	5.3	4.8	-2.6%	-6.3%	25.1µM*	-11.7%
Cc1cc(N2C(=O)CC(N3CCC(n4c(=O)[nH]c5ccccc54)CC3)C2=O)no1 (stereo not drawn)	10.3	2.3	-27.8%	-2.8%	22.4µM*	-11.2%
O=C1C(Cl)=C(Cl)C(=O)C(Cl)=C1Cl	·	·	·	·	·	0.561µM*
CCOc1ccc(CNS(=O)(=O)c2ccc3c(c2)CC(C)N3C(C)=O)cc1OC (stereo not drawn)	·	·	-8.4%	·	1.0%	·
Cc1nc(SCc2ccc(O)c([N+](=O)[O-])c2)c([N+](=O)[O-])[nH]1	9.5	9.8	?	?	39.8µM*	?
Fc1ccc(NC(=S)NCCc2ccc(Cl)cc2)cc1	93.2*	48.2*	-9.0%	-0.5%	-13.2%	-0.3%
CCOC(=O)c1snc2c(=O)[nH]cnc12	-6.4	-4.2	2.7%	2.4%	1.5%	-5.9%
Cc1ccc(CNC(=O)COCc2cc(-c3ccc4c(c3)OCO4)on2)cc1	·	·	3.7%	·	3.4%	·
CCOC(=O)c1c(NC(=O)c2cc(=O)c3cc(C)ccc3o2)sc2c1CCCC2	·	·	10.7%	·	-1.6%	·
O=C(NCc1cccnc1)C(=O)Nc1nccs1	3.2	4.2	·	-1.2%	11.4%	?
Cc1cnc(CNc2ccnc(-c3cccc(NS(C)(=O)=O)c3)n2)cn1	·	·	·	·	·	4.8%
COc1ccccc1Nc1nc2ccccc2n1C	66.1*	30.5*	-11.5%	?	0.0%	-0.4%
CC(C)OC(=O)CSc1nc(N2CCOCC2)c2c(c1C#N)CC(C)(C)OC2	-4.6	-9.0	-7.5%	11.2%	-18.4%	5.6%
COc1ccc(OC2C=CC(c3ccccc3)OC2CO)cc1 (stereo not drawn)	·	·	·	·	·	-2.9%[12.9 µM]
CC(C)c1ccc(N2C(=O)C(Cl)=C(N3CCOCC3)C2=O)cc1	-5.6	-5.9	2.7%	-1.8%	2.5%	-12.8%
CCn1c2ccccc2c2nc3ccccc3nc21	-0.4	8.7	-8.1%	3.2%	14.3%[11.4 µM]	-8.3%
Cc1cc(C)cc(NC(=O)c2cc(S(=O)(=O)N3CCCCCC3)cn2C)c1	·	·	-3.4%	·	0.4%	·
CCCn1c2ccccc2c2cnn(CC(=O)N3CCN(c4ccccc4)CC3)c(=O)c21	·	·	-1.4%	·	-1.8%	·
O=C(NCCc1ccc(F)cc1)Nc1ccc([N+](=O)[O-])cc1	54.1	21.3*	-1.4%	-3.4%	43.6%	·
COc1ccccc1N1CCN(C(=O)CNC(=O)c2cn(-c3ccccc3OC)c(=O)c3ccccc23)CC1	26.4	14.5*	1.5%	-5.4%	-11.2%	0.4%
